# Records with an inconclusive call do not appear. Where a call stands in place of a potency, no number is given. A number with no mark means an inactive call. Active and inactive are the calls of the source. The call rests on the fitted dose curve; in most records, active means well fitted curve in the direction sought with a large enough effect; inconclusive means small, poorly fitted or top-dose-only effect, or another doubt; inactive means no such curve, though single readings can be large; an effect the other way counts as inactive or inconclusive.
# Key:
# [1] = Viability qHTS for spleen associated tyrosine kinase inhibitor (SYKi) naive MV4-11 cells (AID 1963823); details: MV4-11 AML viability, CellTiter-Glo luminescence, 72 h; series mostly up to 45 µM; further: nearly all actives have a fitted effect of over 40% in size; further: potency means the concentration at half of the fitted maximal effect
# Procedure, shortened: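 SYKi-naive MV4-11 AML cells, 500 per well, were exposed to library compounds for 72 hr at 37 C, 5% CO2. Viability was then read by CellTiter-Glo luminescence after 10 min at room temperature.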
# [2] = Viability qHTS for spleen associated tyrosine kinase inhibitor (SYKi) drug resistant MV4-11 cells (AID 1963824); details: SYKi-resistant MV4-11 viability, CellTiter-Glo, 72 h; series mostly up to 45 µM; further: potency means the concentration at half of the fitted maximal effect; nearly all actives have a fitted effect of over 35% in size
# Procedure, shortened: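 CellTiter-Glo luminescence, read 10 min after reagent addition, reports viability after a 72 hr compound exposure. Cells are an MV4-11 line made resistant to SYK inhibition, seeded at 500 per well onto compound-containing plates.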
# [3] = Cellular viability qHTS for adrenocortical cancer (ACC) cell line NCI-H295R (AID 1963990); details: CellTiter-Glo ATP luminescence, 48 h; series mostly up to 46.1 µM; further: nearly all actives have a fitted effect of over 60% in size; further: potency means the concentration at half of the fitted maximal effect
# Procedure, shortened: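 Luminescent ATP read-out (CellTiter-Glo, 20 min RT) after 48 h drug exposure of NCI-H295R cells; a titration up to 46 uM final. Data normalized to doxorubicin (100% inhibition) and DMSO (0%); 4-parameter fit gives IC50, max response.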
# [4] = Cellular viability qHTS for adrenocortical cancer (ACC) cell line SW-13 (AID 1963989); details: SW-13 ACC cells viability, CellTiter-Glo, 48 h; activity (max response): active compounds read low;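 further: cells grown in serum-free medium with ITS supplement; nearly all actives have a fitted effect of over 65% in size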
# Procedure, shortened: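 SW-13 cells in ITS-supplemented serum-free DMEM were plated overnight, then exposed for 48 h at 37C to compound titrations (up to 46 uM final). Viability was read by CellTiter-Glo luminescence; four-parameter logistic fits gave IC50 and efficacy.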
# [5] = Quantitative highthroughput screen to assess conditional lethalithy of P12 Ichikawa cells grown in RPMI1640 with untreated serum (RPMI+s) (AID 1963881); details: ATP luminescence, 48 h; Potency: viability; series mostly up to 45.8 µM; further: nearly all actives have a fitted effect of over 35% in size
# Procedure, shortened: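 Each medium arm—HPLM with 10% dialyzed FBS, or RPMI1640 with 5 mM glucose and 10% untreated or dialyzed FBS—was screened against an 11-point, 3-fold compound titration for 48 h at 37 °C, with CellTiter-Glo luminescence as endpoint.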
smiles,measurement,setting,value
C/C1=C/C[C@@H](/C(C)=C/c2csc(C)n2)OC(=O)C[C@H](O)C(C)(C)C(=O)[C@H](C)[C@@H](O)[C@@H](C)CCC1,Potency,[1],33.2 nM (active)
same,Potency,[2],33.2 nM (active)
same,Potency,[3],22.4 nM (active)
CC(C)=CC1C(C(=O)OCc2cccc(Oc3ccccc3)c2)C1(C)C (centres undefined),Potency,[1],inactive
same,activity (max response),[4],3.55%
C=CCC1([C@H](C)CCC)C(=O)NC(=O)NC1=O,Potency,[1],inactive
same,activity (max response),[4],-3.9%
O=c1[nH]c2cc(Cl)ccc2n1C1CCNCC1,Potency,[1],inactive
same,activity (max response),[4],8.8%
same,Potency,[3],inactive
NCCc1ccc(O)cc1,Potency,[1],inactive
same,activity (max response),[4],4.68%
same,Potency,[3],inactive
CCOP(=S)(OCC)Oc1ccc2c(C)c(Cl)c(=O)oc2c1,Potency,[1],inactive
same,activity (max response),[4],7.58%
same,Potency,[3],inactive
CCN(C(C)=O)c1cccc(-c2ccnc3c(C#N)cnn23)c1,Potency,[1],inactive
same,activity (max response),[4],-7.67%
same,Potency,[3],inactive
CC(C)c1cccc(C(C)C)c1O,Potency,[5],inactive
CNC(=O)c1ccc(N2C(=S)N(c3ccc(C#N)c(C(F)(F)F)c3)C(=O)C23CCC3)cc1F,Potency,[5],inactive
C[C@]12CC[C@H]3[C@@H](CC[C@@]45O[C@@H]4C(O)=C(C#N)C[C@]35C)[C@@H]1CC[C@@H]2O,Potency,[2],6610 nM (active)
same,activity (max response),[4],-12.1%
same,Potency,[3],28200 nM (active)
